Compounds without any hit were thinned out: in the full panel of roughly 79,000, 15% have a hit. Active and inactive are the calls of the source. No stated cut-off is given here; in the data, active means growth inhibition above about 70%; inactive means the rest.
Key:
[1] = NCI Yeast Anticancer Drug Screen. Data for the wt1 strain (AID 149);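 further: 0% = growth of vehicle-treated wt1 cultures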; conditions: S. cerevisiae wt1 strain (SPY 50644) growth inhibition, hits give high values
Method in brief: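 Yeast wt1 strain exposed to compounds; growth inhibition measured relative to vehicle-treated controls.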

[2] = NCI Yeast Anticancer Drug Screen. Data for the rad50EPP+ strain (AID 151);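 further: 0% = growth of vehicle-treated control cultures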; conditions: S. cerevisiae rad50 mutant strain, hits give high values
Method in brief: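 rad50EPP+ yeast treated with test compounds. Readout: growth vs vehicle control.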

[3] = NCI Yeast Anticancer Drug Screen. Data for the mgt1 strain (AID 153); conditions: S. cerevisiae mgt1 mutant growth inhibition, hits give high values
Method in brief: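 Growth inhibition relative to vehicle controls was scored for the mgt1 yeast strain after compound exposure.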

[4] = NCI Yeast Anticancer Drug Screen. Data for the rad50 strain (AID 155);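 further: 0% = growth of vehicle-only cultures of the same strain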; conditions: S. cerevisiae rad50 strain growth inhibition, hits give high values
Method in brief: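 Yeast carrying a defined DNA repair defect were exposed to test compounds, and growth was compared with vehicle-treated controls to give percent inhibition.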

[5] = NCI Yeast Anticancer Drug Screen. Data for the mec2-1 strain (AID 157); conditions: S. cerevisiae mec2-1 strain, hits give high values
Method in brief: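 Growth inhibition is read against vehicle-treated controls after compound exposure of the mec2-1 yeast strain, which is defective in DNA damage repair or cell cycle control.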

[6] = NCI Yeast Anticancer Drug Screen. Data for the rad14 strain (AID 159);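 further: 0% = growth of vehicle-treated control cultures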; conditions: S. cerevisiae rad14 strain growth inhibition, hits give high values
Method in brief: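 Yeast cells carrying a defined DNA-repair defect were exposed to compounds, and growth inhibition was calculated relative to vehicle-treated control cultures.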

[7] = NCI Yeast Anticancer Drug Screen. Data for the CLN2oe strain (AID 163);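 further: 0% = growth of vehicle-only control cultures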; conditions: S. cerevisiae CLN2oe strain, hits give high values
Method in brief: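 Compound-treated yeast; growth vs vehicle ctrl = % inhibition. Genetically altered strain (cell-cycle control).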

[8] = NCI Yeast Anticancer Drug Screen. Data for the cln2 rad14 strain (AID 165);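 further: 0% = growth equal to vehicle treated cultures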; conditions: S. cerevisiae cln2 rad14 strain, hits give high values
Method in brief: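 Growth inhibition, relative to vehicle-treated controls, is the read-out. The test organism is a yeast strain with defined genetic alterations, cln2 rad14.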

[9] = NCI Yeast Anticancer Drug Screen. Data for the bub3 strain (AID 167); conditions: S. cerevisiae bub3 mutant strain, hits give high values
Method in brief: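 Compounds were applied to a genetically altered yeast strain carrying a cell-cycle control defect. Growth inhibition was scored against vehicle-treated controls.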

[10] = NCI Yeast Anticancer Drug Screen. Data for the wt2 strain (AID 169);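 further: 0% = growth of vehicle-treated yeast cultures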; conditions: S. cerevisiae wt2 strain growth inhibition, hits give high values
Method in brief: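 Compound exposure of yeast; growth compared with vehicle controls; inhibition reported.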

[11] = NCI Yeast Anticancer Drug Screen. Data for the mlh1 strain (AID 171);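 further: 0% = growth of vehicle-treated control cultures of the same strain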; conditions: S. cerevisiae mlh1 strain growth inhibition, hits give high values
Method in brief: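 Compounds are applied to a genetically altered yeast strain, and its growth is compared with that of vehicle-treated cultures to give percent inhibition.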

[12] = NCI Yeast Anticancer Drug Screen. Data for the sgs1 strain (AID 173);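 further: 0% = growth of vehicle-only control cultures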; conditions: S. cerevisiae sgs1 mutant, hits give high values
Method in brief: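 Compounds applied to genetically altered yeast; growth compared with vehicle-treated cultures to give % inhibition.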

[13] = NCI Yeast Anticancer Drug Screen. Data for the mlh1 rad18 strain (AID 175); conditions: S. cerevisiae mlh1 rad18 strain growth inhibition, hits give high values
Method in brief: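 Cells of a genetically altered yeast strain, deficient in DNA damage repair, were treated with compound. Their growth was then compared with that of vehicle-treated cultures to give inhibition.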

[14] = NCI Yeast Anticancer Drug Screen. Data for the sgs1 mgt1 strain (AID 161);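 further: 0% = growth of cultures given vehicle only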; conditions: S. cerevisiae sgs1 mgt1 strain, hits give high values
Method in brief: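 Percent growth inhibition was derived by comparing compound-exposed mutant yeast with vehicle-exposed cultures. The strain carries alterations in DNA damage repair.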

[15] = NCI Yeast Anticancer Drug Screen. Data for the rad18 strain (AID 177); conditions: S. cerevisiae rad18 mutant growth inhibition, hits give high values
Method in brief: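 Compounds are applied to a repair-deficient yeast strain, and growth is compared with that of vehicle-treated cultures to give percent inhibition.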

[16] = at 5.0 µM (retest, dose inferred, filed as 0.5)
[17] = at 50.0 µM (retest, dose inferred, filed as 5.0)

Measured: growth inhibition

S=C1NC2=C(CSC/C2=C\c2ccc(Cl)cc2)C(c2ccc(Cl)cc2)N1 (stereo not given)
active: [1]; at 100.0 µM 76% | [3]; at 33.0 µM 72% | [3]; at 100.0 µM 82% | [4]; at 33.0 µM 74% | [4]; [17] 94% | [4]; at 50.0 µM 92.9% | [4]; at 100.0 µM 71% | [5]; [17] 95% | [5]; at 50.0 µM 83.7% | [5]; at 100.0 µM 77% | [6]; at 33.0 µM 71% | [6]; at 100.0 µM 74% | [7]; at 100.0 µM 71% | [8]; [17] 92% | [8]; at 50.0 µM 95.2% | [9]; [17] 96% | [9]; at 50.0 µM 94.8% | [9]; at 100.0 µM 77% | [10]; at 100.0 µM 83% | [11]; at 33.0 µM 72% | [11]; at 100.0 µM 75% | [12]; at 33.0 µM 84% | [12]; at 100.0 µM 87% | [13]; [17] 96% | [13]; at 50.0 µM 90.7%
inactive: [1]; at 1.2 µM 8% | [1]; at 3.7 µM 19% | [1]; at 11.0 µM 24% | [1]; at 33.0 µM 61% | [2]; at 1.2 µM -3% | [2]; at 3.7 µM 12% | [2]; at 11.0 µM 12% | [2]; at 33.0 µM 16% | [2]; at 100.0 µM 9% | [3]; at 1.2 µM 29% | [3]; at 3.7 µM 31% | [3]; at 11.0 µM 44% | [4]; at 1.2 µM 20% | [4]; at 3.7 µM 42% | [4]; [16] -9% | [4]; at 11.0 µM 56% | [5]; at 1.2 µM 0% | [5]; at 3.7 µM -1% | [5]; [16] 5% | [5]; at 11.0 µM 24% | [5]; at 33.0 µM 61% | [6]; at 1.2 µM 11% | [6]; at 3.7 µM 26% | [6]; at 11.0 µM 38% | [7]; at 1.2 µM -14% | [7]; at 3.7 µM 14% | [7]; at 11.0 µM 28% | [7]; at 33.0 µM 44% | [8]; [16] 11% | [9]; at 1.2 µM -39% | [9]; at 3.7 µM -7% | [9]; [16] -7% | [9]; at 11.0 µM 16% | [9]; at 33.0 µM 56% | [10]; at 1.2 µM 25% | [10]; at 3.7 µM 31% | [10]; at 11.0 µM 39% | [10]; at 33.0 µM 68% | [11]; at 1.2 µM 3% | [11]; at 3.7 µM 26% | [11]; at 11.0 µM 46% | [12]; at 1.2 µM 42% | [12]; at 3.7 µM 45% | [12]; at 11.0 µM 66% | [13]; [16] 16%

CC(C)c1ccc(C2NC(=S)NC3=C2c2ccccc2C3=O)cc1 (stereo not given)
inactive: [1]; at 1.2 µM 16% | [1]; at 3.7 µM 6% | [1]; at 11.0 µM 18% | [1]; at 33.0 µM 17% | [1]; at 100.0 µM 17% | [2]; at 1.2 µM 23% | [2]; at 3.7 µM 21% | [2]; at 11.0 µM 16% | [2]; at 33.0 µM 15% | [2]; at 100.0 µM 3% | [3]; at 1.2 µM 3% | [3]; at 3.7 µM -4% | [3]; at 11.0 µM 7% | [3]; at 33.0 µM 19% | [3]; at 100.0 µM 50% | [4]; at 1.2 µM 24% | [4]; at 3.7 µM 24% | [4]; [16] 22% | [4]; at 11.0 µM 27% | [4]; at 33.0 µM 32% | [4]; [17] 31% | [4]; at 100.0 µM 54% | [5]; at 1.2 µM 17% | [5]; at 3.7 µM 11% | [5]; [16] -8% | [5]; at 11.0 µM -7% | [5]; at 33.0 µM 9% | [5]; [17] -11% | [5]; at 50.0 µM 64.1% | [5]; at 100.0 µM 28% | [6]; at 1.2 µM -8% | [6]; at 3.7 µM -14% | [6]; at 11.0 µM -18% | [6]; at 33.0 µM -20% | [6]; at 100.0 µM 11% | [14]; [16] 43% | [14]; [17] 24% | [7]; at 1.2 µM -9% | [7]; at 3.7 µM -5% | [7]; at 11.0 µM -5% | [7]; at 33.0 µM -8% | [7]; at 100.0 µM 18% | [8]; [16] -9% | [8]; [17] 26% | [8]; at 50.0 µM 66.8% | [9]; at 1.2 µM -3% | [9]; at 3.7 µM 4% | [9]; [16] -25% | [9]; at 11.0 µM 27% | [10]; at 1.2 µM 0% | [10]; at 3.7 µM 1% | [10]; at 11.0 µM 14% | [10]; at 33.0 µM 22% | [10]; at 100.0 µM 41% | [11]; at 1.2 µM 10% | [11]; at 3.7 µM -1% | [11]; at 11.0 µM 3% | [11]; at 33.0 µM 26% | [11]; at 100.0 µM 52% | [15]; at 1.2 µM 2% | [15]; at 3.7 µM 8% | [15]; at 11.0 µM 10% | [15]; at 33.0 µM 13% | [15]; at 100.0 µM 38%
active: [4]; at 50.0 µM 86.8% | [14]; at 50.0 µM 78% | [9]; at 33.0 µM 81% | [9]; [17] 87% | [9]; at 50.0 µM 89.7% | [9]; at 100.0 µM 88%

CCCCCC(=O)C(C)(c1nc2n(c1O)/C(=N/C(=O)Nc1ccc(Cl)cc1)N=N2)c1nc2n(c1O)/C(=N/C(=O)Nc1ccc(Cl)cc1)N=N2
active: [2]; at 100.0 µM 79% | [9]; at 50.0 µM 98.2%
inactive: [1]; at 1.2 µM 3% | [1]; at 3.7 µM -4% | [1]; at 11.0 µM -3% | [1]; at 33.0 µM 1% | [1]; at 100.0 µM 18% | [2]; at 1.2 µM 8% | [2]; at 3.7 µM 16% | [2]; at 11.0 µM 32% | [2]; at 33.0 µM 60% | [3]; at 1.2 µM 2% | [3]; at 3.7 µM 4% | [3]; at 11.0 µM -5% | [3]; at 33.0 µM 9% | [3]; at 100.0 µM 57% | [4]; at 1.2 µM 6% | [4]; at 3.7 µM 0% | [4]; [16] -7% | [4]; at 11.0 µM 6% | [4]; at 33.0 µM 24% | [4]; [17] 14% | [4]; at 50.0 µM -11.6% | [4]; at 100.0 µM 44% | [5]; at 1.2 µM -3% | [5]; at 3.7 µM -1% | [5]; [16] 20% | [5]; at 11.0 µM 2% | [5]; at 33.0 µM 8% | [5]; [17] 41% | [5]; at 50.0 µM -11.2% | [5]; at 100.0 µM 30% | [6]; at 1.2 µM -1% | [6]; at 3.7 µM 2% | [6]; at 11.0 µM -2% | [6]; at 33.0 µM 4% | [6]; at 100.0 µM 50% | [14]; [16] 12% | [14]; [17] 64% | [14]; at 50.0 µM -5.1% | [9]; at 1.2 µM -6% | [9]; at 3.7 µM -9% | [9]; [16] -42% | [9]; at 11.0 µM -8% | [9]; at 33.0 µM -1% | [9]; [17] 38% | [9]; at 100.0 µM 20% | [10]; at 1.2 µM -1% | [10]; at 3.7 µM -1% | [10]; at 11.0 µM 4% | [10]; at 33.0 µM 19% | [10]; at 100.0 µM 45% | [12]; at 1.2 µM 2% | [12]; at 3.7 µM 1% | [12]; at 11.0 µM 6% | [12]; at 33.0 µM 25% | [12]; at 100.0 µM 54% | [13]; [16] -26% | [13]; [17] 55% | [13]; at 50.0 µM 7% | [15]; at 1.2 µM -1% | [15]; at 3.7 µM 7% | [15]; at 11.0 µM 9% | [15]; at 33.0 µM 21% | [15]; at 100.0 µM 51%
